# Results from PubChem BioAssay (NCI).
# About 79,000 compounds went through this panel and 15% of them were active in at least one assay; those are over-represented in the sample as a whole. Values without a mark were called inactive. The source made the active and inactive calls. Rule as the data show it: active = growth inhibition above about 70%; inactive = the rest.
# Key:
# [1] = NCI Yeast Anticancer Drug Screen. Data for the rad52 strain (AID 147);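 also: 0% = growth of vehicle-treated control cultures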; settings: S. cerevisiae rad52 mutant growth inhibition, stronger effect = higher value
# Outline: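 Inhibition of yeast growth, referenced to vehicle controls, was the measured output for a strain with defective DNA damage repair.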
# [2] = NCI Yeast Anticancer Drug Screen. Data for the wt1 strain (AID 149);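 also: 0% = growth of vehicle-treated wt1 cultures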; settings: S. cerevisiae wt1 strain (SPY 50644) growth inhibition, stronger effect = higher value
# Outline: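 The wt1 strain was treated with compounds, and growth was compared with vehicle-treated cultures to give inhibition.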
# [3] = NCI Yeast Anticancer Drug Screen. Data for the rad50EPP+ strain (AID 151);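 also: 0% = growth of vehicle-treated control cultures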; settings: S. cerevisiae rad50 mutant strain, stronger effect = higher value
# Outline: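 Genetically defined yeast (rad50EPP+, DNA damage repair alteration) is grown with compound, and inhibition of growth is expressed relative to vehicle-treated controls.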
# [4] = NCI Yeast Anticancer Drug Screen. Data for the rad50 strain (AID 155);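 also: 0% = growth of vehicle-only cultures of the same strain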; settings: S. cerevisiae rad50 strain growth inhibition, stronger effect = higher value
# Outline: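 Cells are treated with compound, grown, and their growth is then scored against vehicle-only cultures of the same repair-deficient yeast strain.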
# [5] = NCI Yeast Anticancer Drug Screen. Data for the mec2-1 strain (AID 157); settings: S. cerevisiae mec2-1 strain, stronger effect = higher value
# Outline: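 Each compound was tested on mec2-1 yeast, a strain altered in DNA damage repair or cell cycle control. Growth inhibition is reported relative to vehicle.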
# [6] = NCI Yeast Anticancer Drug Screen. Data for the rad14 strain (AID 159);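 also: 0% = growth of vehicle-treated control cultures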; settings: S. cerevisiae rad14 strain growth inhibition, stronger effect = higher value
# Outline: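 Readout: yeast growth inhibition, referenced to vehicle-only cultures. Strain bears a defined alteration in DNA damage repair.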
# [7] = NCI Yeast Anticancer Drug Screen. Data for the sgs1 mgt1 strain (AID 161);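 also: 0% = growth of cultures given vehicle only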; settings: S. cerevisiae sgs1 mgt1 strain, stronger effect = higher value
# Outline: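 Test agents were incubated with a DNA-repair-mutant yeast strain. Growth was then read and compared against vehicle-treated controls.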
# [8] = NCI Yeast Anticancer Drug Screen. Data for the CLN2oe strain (AID 163);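 also: 0% = growth of vehicle-only control cultures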; settings: S. cerevisiae CLN2oe strain, stronger effect = higher value
# Outline: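 First, the altered yeast strain was treated with each compound; second, its growth was measured; finally, inhibition was derived by comparison with vehicle controls.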
# [9] = NCI Yeast Anticancer Drug Screen. Data for the cln2 rad14 strain (AID 165);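 also: 0% = growth equal to vehicle treated cultures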; settings: S. cerevisiae cln2 rad14 strain, stronger effect = higher value
# Outline: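 Test compounds were added to cln2 rad14 yeast cultures; inhibition of growth was then determined by comparison with vehicle treatment.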
# [10] = NCI Yeast Anticancer Drug Screen. Data for the bub3 strain (AID 167); settings: S. cerevisiae bub3 mutant strain, stronger effect = higher value
# Outline: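 Part of a panel of yeast mutants defective in DNA damage repair or cell cycle regulation. Each strain is grown with compound, and inhibition is calculated relative to solvent-treated cultures.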
# [11] = NCI Yeast Anticancer Drug Screen. Data for the wt2 strain (AID 169);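 also: 0% = growth of vehicle-treated yeast cultures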; settings: S. cerevisiae wt2 strain growth inhibition, stronger effect = higher value
# Outline: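 The panel's yeast strains carry defined changes in DNA repair or cell cycle genes. Each strain is grown with compound, and growth loss is scored relative to vehicle.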
# [12] = NCI Yeast Anticancer Drug Screen. Data for the mlh1 strain (AID 171);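 also: 0% = growth of vehicle-treated control cultures of the same strain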; settings: S. cerevisiae mlh1 strain growth inhibition, stronger effect = higher value
# Outline: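 Inhibition values reflect reduced yeast growth in the presence of compound, referenced to vehicle controls, using a strain chosen for its alteration in DNA repair or cell cycle control.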
# [13] = NCI Yeast Anticancer Drug Screen. Data for the sgs1 strain (AID 173);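 also: 0% = growth of vehicle-only control cultures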; settings: S. cerevisiae sgs1 mutant, stronger effect = higher value
# Outline: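 Vehicle-treated cultures served as reference for growth inhibition of a yeast strain altered in DNA damage repair or cell cycle control after compound exposure.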
# [14] = NCI Yeast Anticancer Drug Screen. Data for the mlh1 rad18 strain (AID 175); settings: S. cerevisiae mlh1 rad18 strain growth inhibition, stronger effect = higher value
# Outline: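 Inhibition values reflect reduced growth of mutant yeast versus vehicle-treated controls following compound exposure; the mutations affect DNA damage repair.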
# [15] = NCI Yeast Anticancer Drug Screen. Data for the rad18 strain (AID 177); settings: S. cerevisiae rad18 mutant growth inhibition, stronger effect = higher value
# Outline: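 Steps: expose repair-mutant yeast to compound; measure growth; express as inhibition relative to vehicle control.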
# [16] = at 5.0 µM (retest, dose inferred, filed as 0.5)
# [17] = at 50.0 µM (retest, dose inferred, filed as 5.0)
smiles,measurement,setting,value
CCC(=O)N(c1ccccc1)C(C)CN1CCC(O)(c2cccc(C(F)(F)F)c2)CC1 (stereo not drawn),growth inhibition,[1]; at 1.2 µM,0%
same,growth inhibition,[1]; at 3.7 µM,4%
same,growth inhibition,[1]; at 11.0 µM,13%
same,growth inhibition,[1]; at 33.0 µM,27%
same,growth inhibition,[1]; at 100.0 µM,83% (active)
same,growth inhibition,[2]; at 1.2 µM,2%
same,growth inhibition,[2]; at 3.7 µM,6%
same,growth inhibition,[2]; at 11.0 µM,11%
same,growth inhibition,[2]; at 33.0 µM,22%
same,growth inhibition,[2]; at 100.0 µM,46%
same,growth inhibition,[3]; at 1.2 µM,-3%
same,growth inhibition,[3]; at 3.7 µM,-3%
same,growth inhibition,[3]; at 11.0 µM,-1%
same,growth inhibition,[3]; at 33.0 µM,-2%
same,growth inhibition,[3]; at 100.0 µM,-1%
same,growth inhibition,[4]; at 1.2 µM,-2%
same,growth inhibition,[4]; at 3.7 µM,-7%
same,growth inhibition,[4]; [16],21%
same,growth inhibition,[4]; at 11.0 µM,3%
same,growth inhibition,[4]; at 33.0 µM,26%
same,growth inhibition,[4]; [17],4%
same,growth inhibition,[4]; at 50.0 µM,62.3%
same,growth inhibition,[4]; at 100.0 µM,76% (active)
same,growth inhibition,[5]; at 1.2 µM,0%
same,growth inhibition,[5]; at 3.7 µM,7%
same,growth inhibition,[5]; [16],-2%
same,growth inhibition,[5]; at 11.0 µM,17%
same,growth inhibition,[5]; at 33.0 µM,23%
same,growth inhibition,[5]; [17],10%
same,growth inhibition,[5]; at 50.0 µM,10.2%
same,growth inhibition,[5]; at 100.0 µM,57%
same,growth inhibition,[6]; at 1.2 µM,6%
same,growth inhibition,[6]; at 3.7 µM,18%
same,growth inhibition,[6]; at 11.0 µM,48%
same,growth inhibition,[6]; at 33.0 µM,68%
same,growth inhibition,[6]; at 100.0 µM,97% (active)
same,growth inhibition,[7]; [16],-4%
same,growth inhibition,[7]; [17],41%
same,growth inhibition,[7]; at 50.0 µM,68.2%
same,growth inhibition,[8]; at 1.2 µM,2%
same,growth inhibition,[8]; at 3.7 µM,1%
same,growth inhibition,[8]; at 11.0 µM,13%
same,growth inhibition,[8]; at 33.0 µM,41%
same,growth inhibition,[8]; at 100.0 µM,73% (active)
same,growth inhibition,[9]; [16],7%
same,growth inhibition,[9]; [17],43%
same,growth inhibition,[9]; at 50.0 µM,18.6%
same,growth inhibition,[10]; at 1.2 µM,1%
same,growth inhibition,[10]; at 3.7 µM,3%
same,growth inhibition,[10]; [16],4%
same,growth inhibition,[10]; at 11.0 µM,17%
same,growth inhibition,[10]; at 33.0 µM,49%
same,growth inhibition,[10]; [17],51%
same,growth inhibition,[10]; at 50.0 µM,65.2%
same,growth inhibition,[10]; at 100.0 µM,89% (active)
same,growth inhibition,[11]; at 1.2 µM,0%
same,growth inhibition,[11]; at 3.7 µM,5%
same,growth inhibition,[11]; at 11.0 µM,16%
same,growth inhibition,[11]; at 33.0 µM,44%
same,growth inhibition,[11]; at 100.0 µM,96% (active)
same,growth inhibition,[12]; at 1.2 µM,2%
same,growth inhibition,[12]; at 3.7 µM,6%
same,growth inhibition,[12]; at 11.0 µM,17%
same,growth inhibition,[12]; at 33.0 µM,44%
same,growth inhibition,[12]; at 100.0 µM,91% (active)
same,growth inhibition,[13]; at 1.2 µM,2%
same,growth inhibition,[13]; at 3.7 µM,10%
same,growth inhibition,[13]; at 11.0 µM,20%
same,growth inhibition,[13]; at 33.0 µM,60%
same,growth inhibition,[13]; at 100.0 µM,94% (active)
same,growth inhibition,[14]; [16],-3%
same,growth inhibition,[14]; [17],37%
same,growth inhibition,[14]; at 50.0 µM,38.9%
same,growth inhibition,[15]; at 1.2 µM,3%
same,growth inhibition,[15]; at 3.7 µM,9%
same,growth inhibition,[15]; at 11.0 µM,25%
same,growth inhibition,[15]; at 33.0 µM,31%
same,growth inhibition,[15]; at 100.0 µM,69%
COc1ccc(/C=C(\NC(=O)c2ccccc2)C(=O)NN(C)c2ccnc3cc(Cl)ccc23)cc1OC,growth inhibition,[1]; at 1.2 µM,3%
same,growth inhibition,[1]; at 3.7 µM,1%
same,growth inhibition,[1]; at 11.0 µM,12%
same,growth inhibition,[1]; at 33.0 µM,5%
same,growth inhibition,[1]; at 100.0 µM,27%
same,growth inhibition,[2]; at 1.2 µM,-41%
same,growth inhibition,[2]; at 3.7 µM,0%
same,growth inhibition,[2]; at 11.0 µM,3%
same,growth inhibition,[2]; at 33.0 µM,11%
same,growth inhibition,[2]; at 100.0 µM,15%
same,growth inhibition,[3]; at 1.2 µM,4%
same,growth inhibition,[3]; at 3.7 µM,20%
same,growth inhibition,[3]; at 11.0 µM,78% (active)
same,growth inhibition,[3]; at 33.0 µM,90% (active)
same,growth inhibition,[3]; at 100.0 µM,78% (active)
same,growth inhibition,[4]; at 1.2 µM,-1%
same,growth inhibition,[4]; at 3.7 µM,7%
same,growth inhibition,[4]; [16],0%
same,growth inhibition,[4]; at 11.0 µM,19%
same,growth inhibition,[4]; at 33.0 µM,30%
same,growth inhibition,[4]; [17],30%
same,growth inhibition,[4]; at 50.0 µM,86.5% (active)
same,growth inhibition,[4]; at 100.0 µM,36%
same,growth inhibition,[5]; at 1.2 µM,-2%
same,growth inhibition,[5]; at 3.7 µM,-3%
same,growth inhibition,[5]; [16],-12%
same,growth inhibition,[5]; at 11.0 µM,0%
same,growth inhibition,[5]; at 33.0 µM,11%
same,growth inhibition,[5]; [17],-14%
same,growth inhibition,[5]; at 50.0 µM,28.6%
same,growth inhibition,[5]; at 100.0 µM,10%
same,growth inhibition,[6]; at 1.2 µM,2%
same,growth inhibition,[6]; at 3.7 µM,5%
same,growth inhibition,[6]; at 11.0 µM,8%
same,growth inhibition,[6]; at 33.0 µM,8%
same,growth inhibition,[6]; at 100.0 µM,6%
same,growth inhibition,[7]; [16],-6%
same,growth inhibition,[7]; [17],-6%
same,growth inhibition,[7]; at 50.0 µM,73.1% (active)
same,growth inhibition,[8]; at 1.2 µM,-2%
same,growth inhibition,[8]; at 3.7 µM,6%
same,growth inhibition,[8]; at 11.0 µM,38%
same,growth inhibition,[8]; at 33.0 µM,48%
same,growth inhibition,[8]; at 100.0 µM,58%
same,growth inhibition,[9]; [16],28%
same,growth inhibition,[9]; [17],5%
same,growth inhibition,[9]; at 50.0 µM,55.4%
same,growth inhibition,[10]; at 1.2 µM,-4%
same,growth inhibition,[10]; at 3.7 µM,-4%
same,growth inhibition,[10]; [16],9%
same,growth inhibition,[10]; at 11.0 µM,22%
same,growth inhibition,[10]; at 33.0 µM,32%
same,growth inhibition,[10]; [17],49%
same,growth inhibition,[10]; at 50.0 µM,90.2% (active)
same,growth inhibition,[10]; at 100.0 µM,50%
same,growth inhibition,[11]; at 1.2 µM,-1%
same,growth inhibition,[11]; at 3.7 µM,4%
same,growth inhibition,[11]; at 11.0 µM,31%
same,growth inhibition,[11]; at 33.0 µM,36%
same,growth inhibition,[11]; at 100.0 µM,27%
same,growth inhibition,[12]; at 1.2 µM,-2%
same,growth inhibition,[12]; at 3.7 µM,1%
same,growth inhibition,[12]; at 11.0 µM,6%
same,growth inhibition,[12]; at 33.0 µM,15%
same,growth inhibition,[12]; at 100.0 µM,25%
same,growth inhibition,[13]; at 1.2 µM,0%
same,growth inhibition,[13]; at 3.7 µM,3%
same,growth inhibition,[13]; at 11.0 µM,7%
same,growth inhibition,[13]; at 33.0 µM,21%
same,growth inhibition,[13]; at 100.0 µM,31%
same,growth inhibition,[15]; at 1.2 µM,2%
same,growth inhibition,[15]; at 3.7 µM,5%
same,growth inhibition,[15]; at 11.0 µM,11%
same,growth inhibition,[15]; at 33.0 µM,41%
same,growth inhibition,[15]; at 100.0 µM,50%
